# Test results from PubChem BioAssay (NCATS).
# Inconclusive results are not listed. Entries that show only a call come without a potency. Active and inactive are the calls of the source. Unless noted, the call rests on the fitted dose curve; in most records, active means well fitted curve in the direction sought with a large enough effect; inconclusive means small, poorly fitted or top-dose-only effect, or another doubt; inactive means no such curve, though single readings can be large; an effect the other way counts as inactive or inconclusive.
# Tests used:
# [1] = AP1 Signaling Pathway (AID 357; active means well fitted curve in either direction with a large enough effect, not every such curve was filed as active;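 further: ME-180 reporter cells stimulated with EGF at its EC50 level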); conditions: ME-180 AP-1-bla reporter, EGF-induced, beta-lactamase ratio, 5 h; at 38 µM (top of the series)
# In short: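 Beta-lactamase reporter under AP-1 response element, ME-180 background. Stimulus: EC50 EGF. Compound exposure 5 h, 37 °C. Detection: CCF4, 2.5 h RT, 460/530 nm. Values: AC50 from titration.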
# [2] = target: Cytochrome P450 1A2 (Homo sapiens) (UniProt P05177); assay: p450-cyp1a2 (AID 410; calls by dose curve)
# In short: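 Luminescent readout of luciferin formed from Luciferin-ME by human CYP1A2; data normalized against complete inhibition by 57 uM furafylline. Enzyme 20nM, substrate 100uM at Km, 100mM KPO4 buffer, 60 min reaction at room temperature.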
# [3] = NFAT Signaling Pathway (AID 444; active means well fitted curve in either direction with a large enough effect, not every such curve was filed as active;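 further: carbachol stimulus at about its EC50 of 1 µM final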); conditions: Jurkat NFAT-bla M1, carbachol, beta-lactamase ratio, 5 h; at 38 µM (top of the series)
# In short: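 Read-out: CCF4 FRET ratio (460 nm/530 nm) after 1 h RT dye loading, used for %activity and AC50 from titration series. Cells: Jurkat NFAT-β-lactamase/M1 line, treated with compound plus 1 uM carbachol for 5 h, 37 °C.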
# [4] = Stat Signaling Pathway (AID 446; active means well fitted curve in either direction with a large enough effect, not every such curve was filed as active;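 further: ME-180 cervical cancer cells given 40 pM IL-6 alongside compound; SIE-controlled beta-lactamase reporter measured as 460/530 nm FRET emission ratio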); conditions: ME-180 SIE beta-lactamase reporter, IL-6 stimulated, 5 h; at 38 µM (top of the series)
# In short: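 Screening format detects activators and inhibitors alike: ME-180 SIE-bla cells stimulated at 40 pM IL-6 for 5 hrs with compound, then dual-emission beta-lactamase read at 405 nm excitation.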
# [5] = target: Glucocorticoid receptor (Homo sapiens) (UniProt P04150); assay: GR-GFP Redistribution (AID 450;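 active means compounds whose dose series gives a full or clear partial fitted curve of increased nuclear translocation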; further: potency means the concentration at half of the fitted maximal effect); conditions: U2OS GR-GFP nuclear translocation, laser cytometry, 2 h
# [6] = target: Glucocorticoid receptor (Homo sapiens) (UniProt P04150); assay: GR-EFC Redistribution (AID 451; calls by dose curve; further: potency means the concentration at half of the fitted maximal effect); conditions: CHO-K1 GR-EFC translocation, beta-gal luminescence, 2 h
# In short: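 Translocation of GR-ED fusion to nuclear EA restores b-gal, read by luminescence after 1 h room-temperature detection. Engineered CHO-K1 biosensor cells, 1,000/well, exposed 2 h at 37 C to titrations up to 46 uM final.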
# [7] = target: Mitogen-activated protein kinase 10 (Mus musculus) (UniProt Q61831); assay: JNK3 AlphaScreen Assay (AID 530; active means well fitted curve in either direction with a large enough effect, not every such curve was filed as active;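 further: kinase came from lysate of stimulated human HepG2 cells; signal reports phosphorylation of biotinylated GST-cJun 1-79 at Ser73 with 10 µM ATP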)
# In short: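 Compound titrations were preincubated 15 minutes at room temperature with substrate, antibody and pre-activated JNK3-containing HepG2 lysate. Reactions were started with 10 uM ATP and stopped with EDTA-containing bead buffer for AlphaScreen detection.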
# [8] = target: 3',5'-cyclic-AMP phosphodiesterase 4B (Homo sapiens) (UniProt Q07343); assay: qHTS Assay for Inhibitors of PDE-IV (AID 607; active means well fitted activation curve with a large enough effect in the main read-out, with a control signal flat, not every such curve was filed as active)
# In short: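 The readout is membrane depolarisation from a cAMP-sensing CNG channel, detected with a potential dye at ex 535/em 590. Cells were HEK293-derived (endogenous PDE-IV) at 1000 cells/well, titrated up to 22.9 uM final.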
# [9] = target: Guanine nucleotide-binding protein G(i) subunit alpha-1 (Homo sapiens) (UniProt P63096); assay: qHTS Assay for Inhibitors of RGS12 GoLoco Motif Activity (Green Fluorophore) (AID 879);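 further: negative values mean loss of peptide binding seen as reduced polarization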
# In short: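 Fluorescence polarization assay: 50 nM Gαi1 with 10 nM FITC-labeled RGS12 GoLoco peptide in 10 mM Tris pH 7.5, 150 mM NaCl, 0.1 mM GDP, 0.05% NP40, 10 min at room temperature with compound.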
# [10] = target: Cytochrome P450 3A4 (Homo sapiens) (UniProt P08684); assay: qHTS Assay for Activators of Cytochrome P450 3A4 (AID 885); further: nearly all actives have a fitted effect of over 65% in size
# In short: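 Steps: enzyme/substrate mix dispensed; compound added, 10 min RT; NADPH regeneration solution added, 60 min RT; luciferin detection buffer stops reaction; 20 min later luminescence measured.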
# [11] = target: Muscarinic acetylcholine receptor M1 (Rattus norvegicus) (UniProt P08482); assay: qHTS Assay for Antagonists of Acetylcholine Muscarinic M1 Receptor: Measurement of IP-One Response (AID 944); further: nearly all actives have a fitted effect of over 75% in size
# In short: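 M1-CHO (rat), 2000 cells/well, overnight recovery; cpd 10 min; carbachol EC80 (200 nM), 30 min, HEPES buffer + 50 mM LiCl pH 7.4; IP-One HTRF, Ex 337, Em 620/665 nm.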
# [12] = target: Pyruvate kinase (Leishmania mexicana) (UniProt Q27686); assay: qHTS Validation Assay for Inhibitors of Leishmania Mexicana Pyruvate Kinase (AID 945)
# In short: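 LmPYK E451W 0.2 nM; 0.5 mM PEP, 0.1 mM ADP, 7 mM MgCl2, 50 mM KCl, imidazole pH 7.2, 0.01% Tween 20, 0.05% BSA; 1 h RT; PKLight luminescence; DMSO-normalized.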
# [13] = target: Pyruvate kinase PKM (Homo sapiens) (UniProt P14618); assay: qHTS Assay for Activators of Human Muscle Pyruvate Kinase (AID 954; active means well fitted curve in the direction sought with a large enough effect, not every such curve was filed as active)
# In short: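 Reaction: 0.1 nM purified PKM2 with 0.5 mM phosphoenolpyruvate and 0.1 mM ADP, room temperature, 1 h. Readout: luciferase-based ATP luminescence after stop reagent. Activators judged against a 0.3 nM enzyme column.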
# [14] = target: Alpha-galactosidase A (Homo sapiens) (UniProt P06280); assay: Counterscreen for Glucocerebrosidase Inhibitors: qHTS Assay for Human alpha-Galactosidase at pH 4.5 (AID 992)
# In short: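 Concentration-response curves (0.7 nM to 77 uM final) were modeled with the Hill equation to give AC50. Reactions: 2 nM enzyme, 80 uM fluorogenic alpha-galactoside, pH 4.5 citric acid buffer, 20 min, room temperature.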
# [15] = target: alpha-glucosidase (Oryza sativa, rice) (UniProt Q653V4); assay: Counterscreen for Glucocerebrosidase Inhibitors: qHTS Assay for Rice alpha-Glucosidase at pH 5.0 (AID 997)
# In short: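 Rice alpha-glucosidase (4 nM final) with 400 uM 4-methylumbelliferyl-alpha-D-glucopyranoside in citrate buffer pH 5.0, 20 min at room temperature, stopped at pH 10; fluorescence 365/440 nm, compounds 0.7 nM–77 uM, AC50 from Hill fits.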
# [16] = Validation of Assay for Modulators of Lamin A Splicing (AID 1459; active means well fitted curve in the direction sought with a large enough effect in the signal ratio; the % refers to the signal ratio;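 further: cells exposed to compound for two days before reading; ratio rise marks activators and ratio drop marks inhibitors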)
# In short: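 Splicing correction read as GFP (500-530 nm) over DsRed2 (575-640 nm) object intensity after 48 h compound exposure of reporter HeLa S3 clones (600 cells/well, 2% FBS medium); ancitabine and cycloheximide titrations, 0.5% DMSO as vehicle.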
# [17] = qHTS Assay for Lipid Storage Modulators (AID 1519; calls by dose curve); conditions: Drosophila S3 cells, BODIPY lipid droplet/cell ratio, laser cytometry, cells loaded with oleic acid
# In short: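 Cells seeded at 5,000 per well were treated with compounds over a concentration series and loaded with oleic acid (400 uM, as added). Lipid droplet fluorescence (488 nm excitation, 500-530 nm channel) was read by laser-scanning cytometry and normalized to 20 uM Triacsin C.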
# [18] = target: DNA repair nuclease/redox regulator APEX1 (Homo sapiens) (UniProt P27695); assay: qHTS Validation Assay for Inhibitors of the Human Apurinic/apyrimidinic Endonuclease 1 (APE1) (AID 1705;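 further: TAMRA fluorescence gain over two minutes as APE1 cuts a quenched THF abasic duplex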)
# In short: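 Activity read as rising fluorescence (598 nm emission, 525 nm excitation) from incision of a TAMRA/BHQ-2 duplex carrying a THF abasic site (50 nM). Compound and enzyme sat 15 min at RT before substrate start; signal change between first and third 60-s reads.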
# [19] = Counterscreen for APE1 Inhibitors: Fluorescent Dye Displacement Validation Assay (AID 1707)
# In short: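 Assay buffer: Tris-HCl pH7.5 with 50mM NaCl, 2 mM MgCl2, 0.01% Tween-20. Dye 250 nM, duplex 50 nM final. Readout: decrease in ThO endpoint fluorescence, 480 nm excitation, 540 nm emission.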
# Chain of Glucocorticoid receptor (Homo sapiens) (P04150 whole entry, looked up, the tested form may be a part): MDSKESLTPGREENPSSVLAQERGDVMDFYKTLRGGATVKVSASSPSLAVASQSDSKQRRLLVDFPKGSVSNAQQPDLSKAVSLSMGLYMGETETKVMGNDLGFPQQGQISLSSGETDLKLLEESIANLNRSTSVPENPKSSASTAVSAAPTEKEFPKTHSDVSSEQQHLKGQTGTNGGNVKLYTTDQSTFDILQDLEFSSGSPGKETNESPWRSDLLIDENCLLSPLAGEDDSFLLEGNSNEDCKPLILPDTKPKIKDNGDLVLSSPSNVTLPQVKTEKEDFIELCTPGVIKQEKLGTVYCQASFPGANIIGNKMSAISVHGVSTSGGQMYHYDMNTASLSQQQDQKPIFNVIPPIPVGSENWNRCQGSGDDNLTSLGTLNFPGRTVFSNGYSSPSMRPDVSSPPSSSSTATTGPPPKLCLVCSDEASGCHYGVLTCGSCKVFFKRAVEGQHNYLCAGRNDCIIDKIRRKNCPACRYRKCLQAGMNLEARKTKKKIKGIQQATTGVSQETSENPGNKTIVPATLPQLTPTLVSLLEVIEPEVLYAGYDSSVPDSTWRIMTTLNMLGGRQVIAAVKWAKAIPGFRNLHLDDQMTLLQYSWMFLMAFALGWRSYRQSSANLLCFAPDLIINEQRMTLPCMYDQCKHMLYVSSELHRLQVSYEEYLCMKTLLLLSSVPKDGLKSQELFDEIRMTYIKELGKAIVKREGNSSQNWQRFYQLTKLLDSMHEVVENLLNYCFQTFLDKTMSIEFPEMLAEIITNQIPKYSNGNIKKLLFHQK
# Chain of Cytochrome P450 1A2 (Homo sapiens) (P05177 whole entry, looked up): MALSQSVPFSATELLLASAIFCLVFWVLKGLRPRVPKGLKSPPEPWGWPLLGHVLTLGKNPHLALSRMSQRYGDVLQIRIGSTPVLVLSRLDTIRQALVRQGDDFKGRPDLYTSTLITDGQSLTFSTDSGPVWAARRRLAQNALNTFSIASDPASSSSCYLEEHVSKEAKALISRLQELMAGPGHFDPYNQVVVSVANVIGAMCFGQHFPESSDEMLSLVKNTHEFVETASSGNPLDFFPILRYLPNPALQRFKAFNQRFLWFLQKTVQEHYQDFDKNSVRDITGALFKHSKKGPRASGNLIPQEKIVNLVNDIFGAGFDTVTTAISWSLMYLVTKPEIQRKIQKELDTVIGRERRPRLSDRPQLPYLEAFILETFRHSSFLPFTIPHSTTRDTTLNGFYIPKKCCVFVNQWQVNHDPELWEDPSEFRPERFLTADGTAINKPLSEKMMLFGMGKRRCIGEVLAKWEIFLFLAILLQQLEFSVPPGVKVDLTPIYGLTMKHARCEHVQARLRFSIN
# Chain of 3',5'-cyclic-AMP phosphodiesterase 4B (Homo sapiens) (Q07343 whole entry, looked up): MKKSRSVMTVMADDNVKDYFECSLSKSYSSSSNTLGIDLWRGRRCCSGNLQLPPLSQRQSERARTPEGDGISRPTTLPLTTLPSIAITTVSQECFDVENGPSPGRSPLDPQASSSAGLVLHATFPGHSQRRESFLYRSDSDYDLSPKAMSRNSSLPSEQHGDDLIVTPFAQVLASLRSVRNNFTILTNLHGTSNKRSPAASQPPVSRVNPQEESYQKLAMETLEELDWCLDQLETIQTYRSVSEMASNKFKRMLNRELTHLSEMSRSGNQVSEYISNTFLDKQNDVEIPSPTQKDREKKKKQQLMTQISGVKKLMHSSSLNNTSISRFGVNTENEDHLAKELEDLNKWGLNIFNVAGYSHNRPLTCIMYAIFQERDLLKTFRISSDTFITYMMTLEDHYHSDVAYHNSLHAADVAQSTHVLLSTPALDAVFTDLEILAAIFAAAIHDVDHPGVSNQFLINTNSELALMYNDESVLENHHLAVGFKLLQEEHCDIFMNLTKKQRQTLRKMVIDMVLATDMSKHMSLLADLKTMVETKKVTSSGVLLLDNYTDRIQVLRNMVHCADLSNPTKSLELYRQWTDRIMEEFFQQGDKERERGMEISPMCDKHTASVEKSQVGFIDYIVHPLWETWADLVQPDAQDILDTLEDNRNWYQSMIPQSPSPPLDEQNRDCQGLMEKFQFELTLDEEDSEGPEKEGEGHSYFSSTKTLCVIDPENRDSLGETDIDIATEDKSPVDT
# Chain of Muscarinic acetylcholine receptor M1 (Rattus norvegicus) (P08482 whole entry, looked up): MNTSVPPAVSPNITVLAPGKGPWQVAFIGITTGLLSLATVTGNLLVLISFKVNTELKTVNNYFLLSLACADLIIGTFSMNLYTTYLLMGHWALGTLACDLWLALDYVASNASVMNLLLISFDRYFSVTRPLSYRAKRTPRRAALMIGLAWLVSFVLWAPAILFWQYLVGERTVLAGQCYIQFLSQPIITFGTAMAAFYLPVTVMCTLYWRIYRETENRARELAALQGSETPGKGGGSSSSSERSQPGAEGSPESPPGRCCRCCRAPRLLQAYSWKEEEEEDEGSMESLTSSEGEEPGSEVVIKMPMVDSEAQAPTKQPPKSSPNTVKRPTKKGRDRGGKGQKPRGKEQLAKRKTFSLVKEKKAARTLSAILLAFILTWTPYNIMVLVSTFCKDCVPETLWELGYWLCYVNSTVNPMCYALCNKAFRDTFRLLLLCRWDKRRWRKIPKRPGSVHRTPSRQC
# Chain of Pyruvate kinase PKM (Homo sapiens) (P14618 whole entry, looked up): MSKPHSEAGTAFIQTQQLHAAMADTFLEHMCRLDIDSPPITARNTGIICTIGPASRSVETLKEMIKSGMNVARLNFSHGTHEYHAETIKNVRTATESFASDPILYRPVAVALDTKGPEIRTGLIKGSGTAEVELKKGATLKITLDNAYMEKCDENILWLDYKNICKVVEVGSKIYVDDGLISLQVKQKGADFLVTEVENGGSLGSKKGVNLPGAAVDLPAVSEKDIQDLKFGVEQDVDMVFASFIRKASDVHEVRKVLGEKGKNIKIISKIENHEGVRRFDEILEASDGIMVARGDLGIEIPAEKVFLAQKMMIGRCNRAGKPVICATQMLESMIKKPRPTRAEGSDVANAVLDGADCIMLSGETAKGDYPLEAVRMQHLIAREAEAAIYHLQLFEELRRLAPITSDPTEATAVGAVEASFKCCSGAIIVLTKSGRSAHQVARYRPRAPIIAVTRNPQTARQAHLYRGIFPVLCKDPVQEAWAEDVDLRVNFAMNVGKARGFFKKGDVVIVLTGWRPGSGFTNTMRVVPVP
# Chain of Alpha-galactosidase A (Homo sapiens) (P06280 whole entry, looked up): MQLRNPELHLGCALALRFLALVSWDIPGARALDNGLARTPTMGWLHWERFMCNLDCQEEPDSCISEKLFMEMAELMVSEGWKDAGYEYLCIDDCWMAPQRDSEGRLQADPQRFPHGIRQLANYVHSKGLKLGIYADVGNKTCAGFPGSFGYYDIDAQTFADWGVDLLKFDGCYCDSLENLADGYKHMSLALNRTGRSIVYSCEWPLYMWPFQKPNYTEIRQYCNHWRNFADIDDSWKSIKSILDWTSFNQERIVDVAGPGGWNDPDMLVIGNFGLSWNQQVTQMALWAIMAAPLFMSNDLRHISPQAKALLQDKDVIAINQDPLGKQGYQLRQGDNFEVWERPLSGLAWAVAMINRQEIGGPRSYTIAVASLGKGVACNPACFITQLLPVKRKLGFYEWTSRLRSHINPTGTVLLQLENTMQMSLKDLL
# Chain of Cytochrome P450 3A4 (Homo sapiens) (P08684 whole entry, looked up): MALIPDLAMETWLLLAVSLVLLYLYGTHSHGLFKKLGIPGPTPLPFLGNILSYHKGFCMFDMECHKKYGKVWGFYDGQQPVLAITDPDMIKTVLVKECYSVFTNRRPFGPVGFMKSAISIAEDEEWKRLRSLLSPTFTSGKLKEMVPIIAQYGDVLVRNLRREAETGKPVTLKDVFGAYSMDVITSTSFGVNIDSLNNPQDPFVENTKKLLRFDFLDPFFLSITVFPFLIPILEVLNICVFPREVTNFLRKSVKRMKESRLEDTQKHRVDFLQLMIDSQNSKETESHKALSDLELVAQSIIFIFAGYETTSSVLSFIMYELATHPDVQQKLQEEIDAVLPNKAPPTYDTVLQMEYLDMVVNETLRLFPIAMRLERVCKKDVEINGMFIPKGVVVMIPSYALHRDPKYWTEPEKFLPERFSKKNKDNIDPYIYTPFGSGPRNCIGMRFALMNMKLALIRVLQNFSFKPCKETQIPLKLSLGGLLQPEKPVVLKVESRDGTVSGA
# Chain of DNA repair nuclease/redox regulator APEX1 (Homo sapiens) (P27695 whole entry, looked up): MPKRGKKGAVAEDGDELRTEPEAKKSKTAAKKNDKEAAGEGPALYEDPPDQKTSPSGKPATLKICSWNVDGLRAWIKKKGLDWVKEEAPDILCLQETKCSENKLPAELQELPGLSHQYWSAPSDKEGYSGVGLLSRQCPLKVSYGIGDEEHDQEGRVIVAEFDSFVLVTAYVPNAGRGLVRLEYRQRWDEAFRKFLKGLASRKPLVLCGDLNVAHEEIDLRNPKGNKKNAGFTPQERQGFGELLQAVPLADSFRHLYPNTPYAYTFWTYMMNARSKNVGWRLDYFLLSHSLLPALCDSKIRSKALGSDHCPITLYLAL
# Chain of Pyruvate kinase (Leishmania mexicana) (Q27686 2-499 E452W): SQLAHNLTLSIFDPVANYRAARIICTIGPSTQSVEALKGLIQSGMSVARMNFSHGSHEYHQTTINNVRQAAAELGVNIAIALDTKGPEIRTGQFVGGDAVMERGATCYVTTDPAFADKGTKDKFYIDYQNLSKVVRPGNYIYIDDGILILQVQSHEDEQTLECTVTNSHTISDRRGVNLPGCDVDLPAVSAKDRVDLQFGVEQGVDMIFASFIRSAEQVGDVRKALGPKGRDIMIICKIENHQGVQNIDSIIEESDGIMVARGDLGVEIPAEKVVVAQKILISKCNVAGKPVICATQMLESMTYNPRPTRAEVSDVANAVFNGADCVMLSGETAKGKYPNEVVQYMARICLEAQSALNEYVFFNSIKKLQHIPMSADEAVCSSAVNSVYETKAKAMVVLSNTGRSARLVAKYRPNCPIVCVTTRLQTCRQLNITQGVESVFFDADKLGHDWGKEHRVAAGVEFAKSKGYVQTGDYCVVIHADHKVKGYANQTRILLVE
smiles,measurement,setting,value
CC(N)=NCc1cccc(CN)c1,"activity change, negative = inhibition",[1],-2.56% (inactive)
same,Potency,[2],inactive
same,"activity change, negative = inhibition",[3],-2.12% (inactive)
same,"activity, negative = inhibition",[4],3.99% (inactive)
same,Potency,[5],> 46 µM (inactive)
same,Potency,[6],> 46 µM (inactive)
same,Potency,[7],inactive
same,Potency,[8],inactive
same,outcome,[9],inactive
same,Potency,[10],inactive
same,Potency,[11],inactive
same,Potency,[12],inactive
same,outcome,[13],inactive
same,outcome,[14],inactive
same,outcome,[15],inactive
same,outcome,[16],inactive
same,"activity change, negative = inhibition",[17]; at 57.5 µM (top of the series),0.387% (inactive)
same,max response,[17]; measured here: cell count channel max response,-16.1%
same,max response,[17]; measured here: lipid channel max response,-15%
same,Potency,[18],inactive
same,Potency,[19],inactive
